Screening results deposited in PubChem BioAssay by The Scripps Research Institute Molecular Screening Center.
Most compounds without a hit are left out; they make up all but 4.1% or so of the library.
hcDAF12 agonist: H. contortus DAF-12 activation, primary screen; HEK293 hcDAF-12 lit1-tk-luc reporter, luminescence; 0% DMSO, 100% Δ7-dafachronic acid; activation, % at 6.8 µM; 1.4% of 370,000 active; AID 652067;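 active = activation above the mean of all tested compounds plus 3 SD, cut at about 5.5% in these data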
hgDAF12 agonist: hgDAF-12 agonism, primary luciferase screen; 1.8% of 370,000 active; HEK293 GAL4-hgDAF12 UAS-luciferase reporter, agonist luminescence; normalized to butyrate control; activation, % at 6.8 µM; AID 687014;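 active = activation above a cutoff set at the mean of all screened compounds plus 3 SD, cut at about 10% in these data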
DAX1 inh-1: inhibitors of DAX1 repression of SF-1 activated StAR promoter; HEK293T StAR-luciferase reporter, SF-1/DAX-1 repression relief; 1.1% of 370,000 active; inhibition, % at 6.8 µM;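 active = inhibition above the mean over all tested compounds plus 3 SD, cut at about 3.6% in these data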;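 note: higher inhibition means more luminescence from relief of DAX-1 repression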
DAX1 inh-2: inhibitors of human orphan nuclear receptor DAX1 (NR0B1); inhibition, % at 6.75 µM; 0.99% of 340,000 active; HEK293 Gal4-DAX1 luciferase reporter, luminescence;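 active = inhibition above the mean over all tested compounds plus 3 SD, cut at about 4.2% in these data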;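 note: inhibition shows as a rise in luminescence from relieved DAX1 repression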
ssDAF12 agonist: activators of S. stercoralis DAF-12 nuclear receptor; 1% of 370,000 active; activation, % at 6.8 µM; HEK293 ssDAF-12/GRIP1 lit1-tk-luc reporter, luminescence; % of 3 µM dafachronic acid response; AID 652126;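 active = activation above the mean over all tested compounds plus 3 SD, cut at about 0.9% in these data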
hgDAF12 conf: hgDAF-12 agonism, confirmation assay. shares compounds with hgDAF12 agonist. HEK293 GAL4-hgDAF12 luciferase reporter, agonist mode; percent of butyrate response. activation, % at 6.8 µM. 80% of 3,300 active. AID 743050;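 active = mean activation over triplicate wells above the hit cutoff derived from the earlier primary screen, cut at about 11% in these data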
LXR ag 2: LXR-beta agonism as DAF-12 counter-screen. activation, % at 6.8 µM. HEK293 Gal4-LXR luciferase reporter, 24 h. 3,300 tested, under 10 active. shares compounds with hgDAF12 agonist;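 active = mean activation of the triplicate above a set limit carried over from the primary screen, none filed active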
Target sequence (P55055 whole entry, looked up, the tested form may be a part): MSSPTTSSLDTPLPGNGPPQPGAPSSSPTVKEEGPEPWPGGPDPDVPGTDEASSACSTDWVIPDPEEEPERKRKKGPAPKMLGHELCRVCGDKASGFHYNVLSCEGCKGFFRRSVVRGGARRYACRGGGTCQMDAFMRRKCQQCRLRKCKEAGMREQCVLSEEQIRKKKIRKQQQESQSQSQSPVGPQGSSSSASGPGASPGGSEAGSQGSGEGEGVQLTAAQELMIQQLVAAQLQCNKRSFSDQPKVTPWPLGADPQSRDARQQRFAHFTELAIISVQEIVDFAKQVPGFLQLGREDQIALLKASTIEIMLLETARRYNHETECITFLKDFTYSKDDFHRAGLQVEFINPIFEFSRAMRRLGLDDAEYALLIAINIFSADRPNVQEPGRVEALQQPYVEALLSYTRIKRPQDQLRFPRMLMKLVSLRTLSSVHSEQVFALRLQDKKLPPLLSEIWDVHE
A number is an active result; 0 = inactive; - = no result given.

SMILES	hcDAF12 agonist	hgDAF12 agonist	DAX1 inh-1	DAX1 inh-2	ssDAF12 agonist	hgDAF12 conf	LXR ag 2
O=C(Nc1ccc(F)c(Cl)c1)Nc1nnc([C@@H]2O[C@H](CO)[C@@H](O)[C@H]2O)s1	0	0	0	-	0	-	-
O=C(Nc1ccc(Cl)cc1)c1ccc2nsnc2c1	0	18	0	0	0	15	0
O=C(O)c1ccc(-c2nc(-c3ccccc3)cs2)cc1	0	13	0	6.5	0	0	0
Nc1nc2ccc(-c3nc4ccccc4o3)cc2s1	0	14	0	0	0	13	0
Cc1cccc(-c2nsc(SCC(=O)NCC3CCCO3)n2)c1 (configuration not stated)	0	18	0	0	0	0	0
Cc1ccc(N2Cc3ccccc3OC(C)C2=O)cc1 (configuration not stated)	0	0	0	0	0	-	-
Cc1nn(Cc2c(F)c(F)c(F)c(F)c2F)c(C)c1NC(=O)c1cccc(COc2ccccc2Cl)c1	0	20	0	0	0	0	0
COc1ccc(/C=C2\CCC(C3CCCC3)C2=O)c(OC)c1OC (configuration not stated)	0	0	0	0	0	-	-
Cc1ccsc1/C=c1\sc2ncnn2c1=O	0	14	0	0	0	0	0
COc1ccc([C@H]2CC(=O)C[C@@H](CCn3cc(-c4ccncc4)nn3)O2)cc1	0	0	0	-	0	-	-
O=C(Nc1ccccc1Oc1ccccc1)[C@@H]1O[C@H](CO)[C@H](O)[C@H](O)[C@H]1O	0	0	0	-	0	-	-
Cc1ccc(C(=O)N/N=C/c2ccc(N3CCOCC3)cc2)c(C)c1	0	14.4	0	0	0	0	0
CN(C)CCCNc1oc(-c2ccccc2)nc1C#N	0	0	0	0	0	-	-
CCCCSc1nc2c(cnn2-c2ccccc2)c(=O)n1N	0	19	0	0	0	14	0
CC(C)(C)C(=O)c1cnc(Nc2ccccc2Cl)s1	0	13	0	0	0	16	0
Cc1noc(C(=O)Nc2cccnc2Cl)c1Cl	0	0	0	0	0	-	-
CCC(C)[C@H](NC(=O)C1COC(O)([C@H](Cc2ccccc2)NC(=O)[C@@H](NC(=O)OCc2ccccc2)C(C)C)CN1C)C(=O)N[C@H](C(=O)OC)C(C)C (some centres not stated)	0	0	-	-	0	-	-
O=[N+]([O-])c1ccc(/C=C/c2ccc3cccc([N+](=O)[O-])c3n2)cc1	0	0	0	0	0	-	-
N=c1oc2ccc(Cl)cc2cc1C(=O)NC1CCCCCC1	0	0	0	0	0	-	-
CCN(CC)c1ccc2cc(C(=O)Nc3ccccn3)c(=O)oc2c1	0	14.3	0	0	0	17.5	0
Cc1cc(-c2nnc(SCC(=O)Nc3cccc4ccccc34)n2N)n[nH]1	0	0	0	-	0	-	-
Cc1ccc(Nc2nc(CSc3nnc(-c4cccnc4)n3-c3ccccc3C)cs2)cc1	0	0	0	0	0	-	-
CC1CCN(C(=S)NCCc2ccccc2)CC1	0	14.2	0	0	0	10.7	0
Cn1ccnc1SCC(=O)c1ccc(OC(F)F)cc1	0	0	0	0	0	-	-
c1ccc(CSc2ccc(-c3cccs3)nn2)cc1	0	14	4.3	0	0	15	0
SMILES	hcDAF12 agonist	hgDAF12 agonist	DAX1 inh-1	DAX1 inh-2	ssDAF12 agonist	hgDAF12 conf	LXR ag 2
O=C(N/N=C/c1cc(O)ccc1[N+](=O)[O-])c1ccc2c(c1)OCCO2	0	18	3.6	0	0	14	0
CC(=O)Oc1ccc(C(=O)[C@H]2[C@H]3C(=O)N(c4ccc5ccccc5c4)C(=O)[C@H]3[C@@H]3C=CC=NN32)cc1	0	14	0	0	0	0	0
Cc1nc(N)sc1-c1csc(Nc2cccc(O)c2)n1	0	0	0	0	0	-	-
Cc1nc2ccc(NC(=O)CSc3ccccc3)cc2s1	0	13	0	0	0	17	0
Cc1ccc(NC(=O)COC(=O)c2ccco2)cc1	0	0	0	0	0	-	-
CCCOc1cccc(C(=O)Nc2ccc3c(c2)OCCO3)c1	6.3	19	0	0	0	20	0
CCOc1ccc(C2N(c3ccc(Cl)cc3)C(=O)C3CCCN32)cc1OC (configuration not stated)	0	0	0	0	0	-	-
Cc1c(/C=N/NC(=O)c2cccnc2)c2ccccc2n1Cc1ccccc1	0	0	0	-	0	-	-
COc1cc(C)ccc1OCc1cc(C(=O)N(Cc2nccn2C)C(C)C)no1	0	18	3.7	0	0	13	0
Cc1sc(NC(=O)c2ccccc2)c(C#N)c1-c1ccccc1	0	15.7	0	0	0	11.7	0
O=C(NCc1n[nH]c(=S)n1-c1ccc(Cl)c(Cl)c1)c1ccc(S(=O)(=O)N2CCCCC2)cc1	0	0	0	0	0	-	-
